Holding throughout (assay): qHTS profiling for inhibitors of Plasmodium falciparum proliferation (AID 504749); also: nearly all actives have a fitted effect of over 60% in size
Holding throughout (conditions): P. falciparum in erythrocytes, SYBR Green DNA, 72 h; series mostly up to 28.7 µM

One test has as its system CP217. The method, boiled down:
(§1)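 SYBR Green fluorescence of parasite DNA, read after lysis and overnight dark incubation, measured growth over 72 h in erythrocyte culture at 0.3% parasitemia and 2.5% hematocrit. Data normalised to DMSO and 0.29 uM artemisinin, with plate-drift correction.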

In the next test the test system is CP237. In outline:
as §1

Another test has as its system CP247. In outline: as §1
The test system of a further test is CP252. The method, boiled down: as §1
The next test has as its system CP256. The method, boiled down: as §1
In another test the test system is CP260. In outline: as §1
For a further test, the system named is CP262. In outline:
as §1

For a further test, the system named is CP265. In outline:
as §1

A further test relates to CP286. The method, boiled down: as §1
The test system of another test is CP250. In outline: as §1
In the next test the test system is CP266. In outline: as §1
A further test has as its system CP315. The method, boiled down: as §1
Another test has as its system CP238. In outline: as §1
In another test the test system is CP268. The method, boiled down: as §1
The test system of a further test is CP269. In outline:
as §1

The subject of another test is CP291. The method, boiled down:
as §1

The test system of another test is CP305. The method, boiled down:
as §1

The next test concerns CP325. In outline:
as §1

In another test the test system is CP329. In outline:
as §1

For the next test, the system named is CP297. In outline:
as §1

Results filed as inconclusive are left out. The source made the active and inactive calls. Calls follow the shape of the dose curve; as a rule, active = well fitted inhibition curve with a large enough effect; inconclusive = small, poorly fitted or top-dose-only effect; inactive = flat fitted curve, though single readings scatter.
Potency is read from the fitted curve at half-maximal effect.

Turning to `CCOC(=O)Nc1ccc(NCc2ccc(F)cc2)nc1N`, the Potency was 10 µM (active) in the test on CP217; 10 µM (active) with CP237; 12.6 µM (active) in the test on CP247; 8.91 µM (active) in the test on CP252; 10 µM (active) in the test on CP256; 11.2 µM (active) in the test on CP260. The Potency was 12 µM (active) in the test with CP262, 11.2 µM (active) with CP265 and 8.91 µM (active) with CP286.

With `CN1CCC(=C2c3ccccc3CC(=O)c3sccc32)CC1`, the Potency result with CP250, in the test with CP252, in the test with CP262, in the test on CP266, in the test with CP286 and with CP315 was “inactive” in each case. In addition, the Potency in the test on CP265 is 10 µM (active).

For the compound `O=C1N(c2ccccc2)c2ccccc2C1(Cc1ccncc1)Cc1ccncc1`, the Potency entry in the test with CP217, with CP238, in the test on CP247, in the test with CP250, in the test with CP252 and in the test with CP256 was “inactive” throughout. The Potency entry with CP260, in the test with CP262, with CP265, with CP266, in the test with CP268 and in the test on CP269 was “inactive” in each case. Further, the Potency result with CP286, in the test with CP291, with CP305, in the test on CP315, with CP325 and in the test on CP329 was “inactive” each time.

On to `O=C1c2c(O)ccc(O)c2C(=O)c2c(NCCNCCO)ccc(NCCNCCO)c21`, for which the Potency in the test on CP217 is 3.55 µM (active); with CP237, 1.26 µM (active); in the test with CP238 it was 3.16 µM (active); with CP247, 3.16 µM (active); in the test with CP250 it was 3.16 µM (active); in the test on CP252, 3.16 µM (active). Moreover, the Potency with CP260 was 1 µM (active); in the test on CP266 it was 5.1 µM (active); in the test with CP268, 7.21 µM (active); in the test on CP269, 7.21 µM (active); in the test on CP286, 1.12 µM (active); in the test on CP291, 6.42 µM (active). For the same compound, the Potency was 6.42 µM (active) with CP297, 5.1 µM (active) in the test with CP305 and 6.42 µM (active) with CP315.

As to `COc1nc(C)nc(Cl)c1NC1=NCCN1`, the Potency result in the test with CP217, in the test with CP237, in the test with CP238, in the test on CP247, with CP250 and in the test with CP252 was “inactive” each time. Further, the Potency result with CP256, in the test with CP260, with CP262, with CP265, with CP268 and in the test on CP269 was “inactive” in each case. In addition, the Potency result in the test with CP286, with CP291, in the test on CP305, in the test with CP315, with CP325 and in the test on CP329 was “inactive” throughout.

In the case of `CC(C)NCC(O)c1ccc(O)c(O)c1` (centres undefined), the Potency entry with CP217, in the test with CP237, with CP238, in the test with CP247, with CP250 and with CP252 was “inactive” in each case. Further, the Potency entry in the test on CP256, with CP260, with CP262, in the test with CP265, in the test with CP268 and in the test on CP269 was “inactive” in each case. In addition, the Potency entry in the test on CP286, in the test with CP291, in the test on CP297, in the test on CP305, with CP315 and in the test with CP325 was “inactive” each time. The Potency result with CP329 was “inactive”.

Consider `NC12CC3CC(CC(C3)C1)C2`, for which the Potency entry with CP217, in the test on CP238, with CP247, with CP250, with CP252 and with CP260 was “inactive” each time. The Potency result in the test on CP262, in the test with CP265, in the test with CP266, with CP268, in the test on CP269 and in the test with CP286 was “inactive” throughout. Moreover, the Potency result in the test on CP291, with CP305, with CP315, in the test with CP325 and in the test on CP329 was “inactive” in each case.

On to `CC12CC3CC(C)(C1)CC(N)(C3)C2`, for which the Potency result in the test on CP217, in the test with CP238, in the test on CP247, in the test with CP250, in the test with CP252 and in the test with CP256 was “inactive” in each case. Besides, the Potency entry in the test on CP262, with CP265, in the test on CP266, with CP268, in the test on CP269 and in the test on CP286 was “inactive” in each case. For the same compound, the Potency entry with CP291, with CP305, with CP315, in the test on CP325 and in the test with CP329 was “inactive” in each case.

Turning to `CC(COc1ccccc1)N(CCCl)Cc1ccccc1` (centres undefined), the Potency in the test on CP237 was 11.2 µM (active). Further, the Potency entry with CP247, with CP250, in the test with CP252, in the test on CP256, with CP262 and in the test with CP266 was “inactive” in each case. Besides, the Potency entry in the test with CP269, in the test with CP305, in the test on CP315 and in the test on CP325 was “inactive” each time.

`CN(C)CCOC(c1ccccc1)c1ccccc1`: the Potency result in the test with CP217, in the test on CP247, in the test on CP250, in the test on CP262, in the test on CP266 and in the test with CP269 was “inactive” each time. Moreover, the Potency entry in the test with CP315 and in the test with CP329 was “inactive” throughout. Moreover, the Potency in the test on CP260 is 5.62 µM (active).

In the case of `CN(C)C(=N)N=C(N)N`, the Potency result in the test with CP217, in the test on CP237, in the test on CP238, in the test on CP247, in the test with CP250 and in the test with CP252 was “inactive” in each case. The Potency entry in the test on CP256, in the test with CP260, in the test on CP265, in the test with CP266, in the test on CP286 and in the test with CP305 was “inactive” throughout. In addition, the Potency entry in the test on CP325 and with CP329 was “inactive” throughout.

For the origin of these results see PubChem BioAssay (NCATS).
